The source of these data is article PMC7862700, “An all-to-all approach to the identification of sequence-specific readers for epigenetic DNA modifications on cytosine”.

What all share (experiment): DAPPL (digital affinity profiling via proximity ligation, sequencing); 10 mM Tris-HCl pH 7.5, 50 mM NaCl, 1 mM DTT, 4% glycerol, room temperature, 30 min; GST-TFs on glutathione beads, 16-mer random dsDNA library, 0.1% formaldehyde crosslink after washing; high values mean tight binding
Assay [1] deals with T1, FEV (Homo sapiens, UniProt Q99581 1-238).
T1 sequence: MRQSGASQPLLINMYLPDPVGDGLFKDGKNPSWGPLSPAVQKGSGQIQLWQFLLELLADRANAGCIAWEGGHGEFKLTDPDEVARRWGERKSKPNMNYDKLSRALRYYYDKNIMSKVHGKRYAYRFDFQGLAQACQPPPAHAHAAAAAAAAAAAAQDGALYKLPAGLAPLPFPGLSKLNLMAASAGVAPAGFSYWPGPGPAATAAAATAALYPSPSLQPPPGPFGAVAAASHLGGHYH
As to conditions: protein: recombinant; tags: N-terminal GST; dsDNA, one strand shown. In a few lines:
(§1)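 In yeast, human transcription factors were expressed with a GST fusion, then pulled down on glutathione beads and given DNA barcodes. Pooled with a tag-only sample, they were exposed to 200 nmole of a 16-mer random double-stranded DNA library (Tris/NaCl/DTT/glycerol buffer, room temperature, 30 min), washed, crosslinked with 0.1% formaldehyde, proximity-ligated using BsaI/T4 ligase for 1 h at 37 °C, PCR-amplified and read on an Illumina NextSeq500. Each hexamer's frequency of reads for a factor, divided by the matching frequency for the tag-only sample, gives the binding signal.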

The target of assay [2] is ETV5 (Homo sapiens, UniProt P41161 1-510). To be noted: protein: recombinant; tags: N-terminal GST; dsDNA, one strand shown. In a few lines:
as §1

Assay [3] has as its target HSF1 (Homo sapiens, UniProt Q00613 1-529). As to conditions: protein: recombinant; tags: N-terminal GST; chain copies: 3; dsDNA, one strand shown. In a few lines: as §1
Assay [4] has as its target T2, SPIC (Homo sapiens, UniProt Q8N5J4 1-248).
T2 sequence: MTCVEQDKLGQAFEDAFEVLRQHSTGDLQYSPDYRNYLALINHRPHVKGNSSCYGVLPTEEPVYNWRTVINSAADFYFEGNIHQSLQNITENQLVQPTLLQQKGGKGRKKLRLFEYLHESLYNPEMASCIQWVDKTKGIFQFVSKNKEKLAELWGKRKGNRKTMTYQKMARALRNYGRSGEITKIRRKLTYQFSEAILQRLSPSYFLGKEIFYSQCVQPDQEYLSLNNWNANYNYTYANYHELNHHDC
As to conditions: protein: recombinant; tags: N-terminal GST; dsDNA, one strand shown. In a few lines:
as §1

For assay [5], the target named is ELF4 (Homo sapiens, UniProt Q99607 1-663). To be noted: protein: recombinant; tags: N-terminal GST; dsDNA, one strand shown. In a few lines:
as §1

Assay [6] addresses T3, ELK4 (Homo sapiens, UniProt P28324-2 1-405).
T3 sequence: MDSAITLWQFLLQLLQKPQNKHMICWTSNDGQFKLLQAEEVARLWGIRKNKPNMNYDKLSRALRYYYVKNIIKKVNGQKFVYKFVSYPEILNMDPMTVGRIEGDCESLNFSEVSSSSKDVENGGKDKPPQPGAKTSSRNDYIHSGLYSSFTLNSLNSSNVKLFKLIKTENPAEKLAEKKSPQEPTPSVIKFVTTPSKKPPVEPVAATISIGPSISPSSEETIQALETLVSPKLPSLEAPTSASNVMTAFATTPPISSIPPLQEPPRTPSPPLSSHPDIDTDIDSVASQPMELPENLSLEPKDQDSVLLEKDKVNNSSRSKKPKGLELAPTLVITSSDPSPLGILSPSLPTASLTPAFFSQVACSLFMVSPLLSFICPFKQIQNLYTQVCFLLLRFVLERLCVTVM
To be noted: protein: recombinant; tags: N-terminal GST; dsDNA, one strand shown. In a few lines: as §1

Assay [7] addresses T4, ETV2 (Homo sapiens, UniProt O00321 1-342).
T4 sequence: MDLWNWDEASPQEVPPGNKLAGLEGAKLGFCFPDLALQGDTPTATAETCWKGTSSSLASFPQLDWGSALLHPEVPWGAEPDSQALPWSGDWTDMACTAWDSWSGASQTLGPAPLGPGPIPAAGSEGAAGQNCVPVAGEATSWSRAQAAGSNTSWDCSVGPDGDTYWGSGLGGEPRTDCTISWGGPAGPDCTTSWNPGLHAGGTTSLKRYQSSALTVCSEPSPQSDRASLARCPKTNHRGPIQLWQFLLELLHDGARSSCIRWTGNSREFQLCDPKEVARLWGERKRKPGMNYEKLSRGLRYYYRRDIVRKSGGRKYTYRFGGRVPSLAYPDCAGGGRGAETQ
To be noted: protein: recombinant; tags: N-terminal GST; dsDNA, one strand shown. In a few lines: as §1

In assay [8] the target is T5, ELF3 (Homo sapiens, UniProt P78545 1-371).
T5 sequence: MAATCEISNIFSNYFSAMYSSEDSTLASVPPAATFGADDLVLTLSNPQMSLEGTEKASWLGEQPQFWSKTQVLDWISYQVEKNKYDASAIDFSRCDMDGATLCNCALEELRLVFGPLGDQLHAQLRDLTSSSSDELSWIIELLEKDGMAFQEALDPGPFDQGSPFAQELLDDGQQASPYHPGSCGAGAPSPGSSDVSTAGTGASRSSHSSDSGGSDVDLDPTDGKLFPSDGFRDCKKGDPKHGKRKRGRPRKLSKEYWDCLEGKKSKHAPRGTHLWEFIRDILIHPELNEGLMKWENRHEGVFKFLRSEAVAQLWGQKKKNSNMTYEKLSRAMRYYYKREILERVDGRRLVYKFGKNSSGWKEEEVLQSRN
As to conditions: protein: recombinant; tags: N-terminal GST; dsDNA, one strand shown. In a few lines: as §1

Assay [9] has as its target CRX (Homo sapiens, UniProt O43186 1-299). As to conditions: protein: recombinant; tags: N-terminal GST; dsDNA, one strand shown. In a few lines:
as §1

The target of assay [10] is ETV1 (Homo sapiens, UniProt P50549 1-477). To be noted: protein: recombinant; tags: N-terminal GST; dsDNA, one strand shown. In a few lines:
as §1

The target in assay [11] is T6, ERF (Homo sapiens, UniProt P50548 1-548).
T6 sequence: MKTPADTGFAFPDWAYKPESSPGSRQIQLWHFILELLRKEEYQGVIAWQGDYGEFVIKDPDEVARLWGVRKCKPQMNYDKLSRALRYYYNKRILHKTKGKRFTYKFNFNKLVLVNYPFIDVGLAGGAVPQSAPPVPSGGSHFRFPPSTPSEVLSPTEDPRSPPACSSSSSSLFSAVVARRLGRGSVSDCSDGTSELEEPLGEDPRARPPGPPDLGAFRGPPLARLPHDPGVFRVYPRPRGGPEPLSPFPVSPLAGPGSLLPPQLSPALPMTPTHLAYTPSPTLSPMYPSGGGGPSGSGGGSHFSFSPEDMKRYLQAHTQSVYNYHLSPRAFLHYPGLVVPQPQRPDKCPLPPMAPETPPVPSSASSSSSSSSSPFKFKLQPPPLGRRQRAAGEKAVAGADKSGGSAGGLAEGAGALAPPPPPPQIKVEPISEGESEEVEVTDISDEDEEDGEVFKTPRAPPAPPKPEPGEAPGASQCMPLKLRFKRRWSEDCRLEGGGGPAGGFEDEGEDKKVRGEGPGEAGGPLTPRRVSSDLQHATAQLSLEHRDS
To be noted: protein: recombinant; tags: N-terminal GST; dsDNA, one strand shown. In a few lines: as §1

Assay [12] addresses T7, ETV3L (Homo sapiens, UniProt Q6ZN32 1-361).
T7 sequence: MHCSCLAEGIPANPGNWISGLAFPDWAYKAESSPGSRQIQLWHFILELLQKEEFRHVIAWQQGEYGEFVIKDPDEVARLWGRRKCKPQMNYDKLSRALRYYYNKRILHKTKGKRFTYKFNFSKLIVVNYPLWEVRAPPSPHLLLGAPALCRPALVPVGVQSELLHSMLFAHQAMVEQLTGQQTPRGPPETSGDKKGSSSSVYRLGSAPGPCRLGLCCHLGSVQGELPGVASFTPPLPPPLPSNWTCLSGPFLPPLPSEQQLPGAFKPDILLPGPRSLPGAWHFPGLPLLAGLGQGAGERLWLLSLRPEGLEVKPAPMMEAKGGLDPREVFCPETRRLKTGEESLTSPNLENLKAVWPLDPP
To be noted: protein: recombinant; tags: N-terminal GST; dsDNA, one strand shown. In a few lines: as §1

Assay [13] concerns the target T8, ETS2 (Homo sapiens, UniProt P15036 1-469).
T8 sequence: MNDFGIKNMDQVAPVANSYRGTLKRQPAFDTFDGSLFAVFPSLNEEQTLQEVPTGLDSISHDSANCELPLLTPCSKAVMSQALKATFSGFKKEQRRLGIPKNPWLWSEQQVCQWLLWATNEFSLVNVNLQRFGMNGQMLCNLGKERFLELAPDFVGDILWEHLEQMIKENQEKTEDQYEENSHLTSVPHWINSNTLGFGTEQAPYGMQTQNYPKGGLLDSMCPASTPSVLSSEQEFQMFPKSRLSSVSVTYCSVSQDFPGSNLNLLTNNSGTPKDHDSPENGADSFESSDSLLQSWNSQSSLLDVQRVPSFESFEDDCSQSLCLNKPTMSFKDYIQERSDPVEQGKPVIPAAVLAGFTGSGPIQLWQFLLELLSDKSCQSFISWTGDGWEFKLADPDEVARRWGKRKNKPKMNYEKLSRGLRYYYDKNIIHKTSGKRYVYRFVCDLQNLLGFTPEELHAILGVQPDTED
As to conditions: protein: recombinant; tags: N-terminal GST; dsDNA, one strand shown. In a few lines: as §1

In assay [14] the target is T9, SPDEF (Homo sapiens, UniProt O95238 1-335).
T9 sequence: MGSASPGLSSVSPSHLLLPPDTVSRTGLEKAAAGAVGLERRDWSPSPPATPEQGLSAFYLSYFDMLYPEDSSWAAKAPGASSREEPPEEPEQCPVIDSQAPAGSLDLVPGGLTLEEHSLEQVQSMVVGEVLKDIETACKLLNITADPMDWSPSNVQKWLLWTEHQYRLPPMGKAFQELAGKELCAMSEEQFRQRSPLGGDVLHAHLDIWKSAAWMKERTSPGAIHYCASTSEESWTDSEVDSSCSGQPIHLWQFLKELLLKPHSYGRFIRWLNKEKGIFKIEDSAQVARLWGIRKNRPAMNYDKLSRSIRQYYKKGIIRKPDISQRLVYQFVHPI
As to conditions: protein: recombinant; tags: N-terminal GST; dsDNA, one strand shown. In a few lines:
as §1

Assay [15] deals with T10, ETV7 (Homo sapiens, UniProt Q9Y603 1-341).
T10 sequence: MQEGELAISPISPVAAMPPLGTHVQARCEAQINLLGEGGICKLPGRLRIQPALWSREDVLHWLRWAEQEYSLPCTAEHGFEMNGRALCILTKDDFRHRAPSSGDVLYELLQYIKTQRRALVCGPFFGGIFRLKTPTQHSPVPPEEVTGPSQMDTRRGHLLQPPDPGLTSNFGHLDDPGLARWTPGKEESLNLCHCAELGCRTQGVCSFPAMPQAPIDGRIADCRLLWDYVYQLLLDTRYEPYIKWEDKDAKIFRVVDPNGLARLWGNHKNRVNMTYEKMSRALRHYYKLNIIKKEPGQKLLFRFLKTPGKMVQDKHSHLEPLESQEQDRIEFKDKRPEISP
As to conditions: protein: recombinant; tags: N-terminal GST; dsDNA, one strand shown. In a few lines: as §1

Assay [16] addresses T11, ELF5 (Homo sapiens, UniProt Q9UKW6-2 1-255).
T11 sequence: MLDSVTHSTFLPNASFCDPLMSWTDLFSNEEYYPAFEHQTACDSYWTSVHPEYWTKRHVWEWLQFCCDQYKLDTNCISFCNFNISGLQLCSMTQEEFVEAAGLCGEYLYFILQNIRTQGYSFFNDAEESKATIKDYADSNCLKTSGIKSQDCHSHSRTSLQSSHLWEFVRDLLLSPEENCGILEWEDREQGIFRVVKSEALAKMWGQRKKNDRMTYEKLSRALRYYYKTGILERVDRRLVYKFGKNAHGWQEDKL
As to conditions: protein: recombinant; tags: N-terminal GST; dsDNA, one strand shown. In a few lines:
as §1

Assay [17] addresses T12, ETV3 (Homo sapiens, UniProt P41162-2 1-143).
T12 sequence: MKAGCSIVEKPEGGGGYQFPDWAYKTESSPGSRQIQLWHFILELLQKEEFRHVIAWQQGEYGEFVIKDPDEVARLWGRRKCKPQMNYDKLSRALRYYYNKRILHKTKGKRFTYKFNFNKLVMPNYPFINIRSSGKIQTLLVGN
To be noted: protein: recombinant; tags: N-terminal GST; dsDNA, one strand shown. In a few lines: as §1

The target of assay [18] is ETV6 (Homo sapiens, UniProt P41212 1-452). As to conditions: protein: recombinant; tags: N-terminal GST; dsDNA, one strand shown. In a few lines: as §1
Chain of ETV6 (P41212 whole entry): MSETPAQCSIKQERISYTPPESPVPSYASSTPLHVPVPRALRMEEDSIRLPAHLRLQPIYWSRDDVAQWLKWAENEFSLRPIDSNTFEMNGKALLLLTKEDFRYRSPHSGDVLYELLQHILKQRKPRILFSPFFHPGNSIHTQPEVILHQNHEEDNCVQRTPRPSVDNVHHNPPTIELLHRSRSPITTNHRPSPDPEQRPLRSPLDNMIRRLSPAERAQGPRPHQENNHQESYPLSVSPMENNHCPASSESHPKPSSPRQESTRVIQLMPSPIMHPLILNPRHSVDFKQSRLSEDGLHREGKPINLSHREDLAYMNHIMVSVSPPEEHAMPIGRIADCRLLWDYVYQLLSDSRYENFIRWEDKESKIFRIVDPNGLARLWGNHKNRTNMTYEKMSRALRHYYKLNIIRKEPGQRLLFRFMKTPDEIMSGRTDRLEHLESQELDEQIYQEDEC

Chain of HSF1 (Q00613 whole entry): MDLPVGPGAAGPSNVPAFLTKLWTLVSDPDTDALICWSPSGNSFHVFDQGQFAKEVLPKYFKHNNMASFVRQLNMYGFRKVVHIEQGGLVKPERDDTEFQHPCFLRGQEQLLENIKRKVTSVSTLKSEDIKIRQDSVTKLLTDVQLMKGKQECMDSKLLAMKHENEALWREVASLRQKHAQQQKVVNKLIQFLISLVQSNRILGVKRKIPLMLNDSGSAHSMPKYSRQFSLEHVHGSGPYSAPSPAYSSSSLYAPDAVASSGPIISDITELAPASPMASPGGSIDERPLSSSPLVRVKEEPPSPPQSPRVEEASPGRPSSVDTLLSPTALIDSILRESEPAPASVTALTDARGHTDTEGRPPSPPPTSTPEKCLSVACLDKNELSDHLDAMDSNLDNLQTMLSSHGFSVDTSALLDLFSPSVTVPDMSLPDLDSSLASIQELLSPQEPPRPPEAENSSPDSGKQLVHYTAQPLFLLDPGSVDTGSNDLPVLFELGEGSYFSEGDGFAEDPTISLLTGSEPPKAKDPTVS
Chain of CRX (O43186 whole entry): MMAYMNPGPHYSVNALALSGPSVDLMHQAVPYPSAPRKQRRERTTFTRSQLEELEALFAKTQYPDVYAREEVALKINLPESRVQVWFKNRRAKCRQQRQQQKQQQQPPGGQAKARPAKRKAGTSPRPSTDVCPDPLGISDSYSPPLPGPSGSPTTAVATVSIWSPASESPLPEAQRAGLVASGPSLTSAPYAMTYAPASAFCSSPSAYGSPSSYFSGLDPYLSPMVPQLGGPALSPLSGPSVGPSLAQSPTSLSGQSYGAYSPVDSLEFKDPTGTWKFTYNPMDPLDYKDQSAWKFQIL
Chain of ETV1 (P50549 whole entry): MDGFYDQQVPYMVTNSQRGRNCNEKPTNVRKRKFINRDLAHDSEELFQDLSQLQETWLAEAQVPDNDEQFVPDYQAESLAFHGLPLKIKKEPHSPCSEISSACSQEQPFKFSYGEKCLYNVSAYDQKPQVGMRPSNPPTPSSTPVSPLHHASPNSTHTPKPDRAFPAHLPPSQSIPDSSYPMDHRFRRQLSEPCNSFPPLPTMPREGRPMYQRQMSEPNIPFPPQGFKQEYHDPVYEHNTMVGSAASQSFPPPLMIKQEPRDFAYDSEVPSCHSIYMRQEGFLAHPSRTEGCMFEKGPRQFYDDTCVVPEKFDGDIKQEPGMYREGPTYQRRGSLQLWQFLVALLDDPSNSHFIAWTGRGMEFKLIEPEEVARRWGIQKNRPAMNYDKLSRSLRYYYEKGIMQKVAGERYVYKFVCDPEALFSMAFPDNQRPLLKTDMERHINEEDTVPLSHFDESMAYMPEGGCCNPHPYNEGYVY
Chain of ETV5 (P41161 whole entry): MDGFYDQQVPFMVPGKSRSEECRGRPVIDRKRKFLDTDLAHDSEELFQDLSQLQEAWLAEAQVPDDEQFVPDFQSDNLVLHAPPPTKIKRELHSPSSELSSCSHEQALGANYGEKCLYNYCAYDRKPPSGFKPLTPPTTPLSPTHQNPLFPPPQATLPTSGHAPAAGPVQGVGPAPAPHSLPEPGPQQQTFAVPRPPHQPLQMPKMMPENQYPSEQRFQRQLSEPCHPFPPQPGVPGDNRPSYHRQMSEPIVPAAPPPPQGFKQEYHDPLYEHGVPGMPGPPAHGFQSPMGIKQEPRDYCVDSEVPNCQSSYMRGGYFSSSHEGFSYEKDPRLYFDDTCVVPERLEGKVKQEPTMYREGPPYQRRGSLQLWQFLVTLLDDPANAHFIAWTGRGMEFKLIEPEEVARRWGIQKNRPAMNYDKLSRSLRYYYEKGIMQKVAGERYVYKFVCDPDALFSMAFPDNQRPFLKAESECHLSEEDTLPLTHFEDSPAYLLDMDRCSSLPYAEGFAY
Chain of ELF4 (Q99607 whole entry): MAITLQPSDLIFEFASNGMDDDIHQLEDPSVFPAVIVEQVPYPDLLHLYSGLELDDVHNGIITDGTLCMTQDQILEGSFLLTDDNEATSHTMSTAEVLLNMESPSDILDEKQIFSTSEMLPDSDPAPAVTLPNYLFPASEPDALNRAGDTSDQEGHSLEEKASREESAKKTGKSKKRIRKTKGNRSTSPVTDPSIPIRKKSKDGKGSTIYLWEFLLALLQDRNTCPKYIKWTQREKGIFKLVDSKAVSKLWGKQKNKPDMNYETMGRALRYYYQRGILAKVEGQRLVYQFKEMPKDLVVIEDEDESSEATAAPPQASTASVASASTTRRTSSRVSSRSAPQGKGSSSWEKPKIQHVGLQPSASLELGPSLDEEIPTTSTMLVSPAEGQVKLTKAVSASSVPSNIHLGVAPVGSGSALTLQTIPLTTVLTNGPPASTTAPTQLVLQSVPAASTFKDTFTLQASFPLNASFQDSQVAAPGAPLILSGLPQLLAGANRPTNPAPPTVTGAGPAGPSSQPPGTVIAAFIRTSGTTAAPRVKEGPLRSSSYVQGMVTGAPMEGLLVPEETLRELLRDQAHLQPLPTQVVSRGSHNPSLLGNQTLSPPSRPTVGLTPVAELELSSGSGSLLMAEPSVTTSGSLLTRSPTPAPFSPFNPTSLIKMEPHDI

Take TCGCCT: the binding signal in [1] was 1.28 fold enrichment (6-mer frequency, TF over GST control); in assay [2] it was 1.3 fold enrichment (6-mer frequency, TF over GST control); in [3] it was 1.3 fold enrichment (6-mer frequency, TF over GST control); in assay [4], 1.22 fold enrichment (6-mer frequency, TF over GST control); in assay [5] it was 1.27 fold enrichment (6-mer frequency, TF over GST control); in assay [6], 1.5 fold enrichment (6-mer frequency, TF over GST control). Besides, the binding signal in [7] is 1.3 fold enrichment (6-mer frequency, TF over GST control); in [8], 1.31 fold enrichment (6-mer frequency, TF over GST control); in assay [9], 1.32 fold enrichment (6-mer frequency, TF over GST control); in assay [10], 1.41 fold enrichment (6-mer frequency, TF over GST control); in assay [11] it was 1.27 fold enrichment (6-mer frequency, TF over GST control); in [12], 1.23 fold enrichment (6-mer frequency, TF over GST control). The binding signal was 1.24 fold enrichment (6-mer frequency, TF over GST control) in [13]; 1.13 fold enrichment (6-mer frequency, TF over GST control) in [14]; 1.15 fold enrichment (6-mer frequency, TF over GST control) in assay [15]; 1.33 fold enrichment (6-mer frequency, TF over GST control) in assay [16]; 1.22 fold enrichment (6-mer frequency, TF over GST control) in assay [17]; 1.32 fold enrichment (6-mer frequency, TF over GST control) in [18].
